According to PubChem BioAssay (NCI):
Compounds without any hit were thinned out: in the full panel of roughly 83,000, 20% have a hit.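 Note: values are percent growth. 100 is the growth of untreated cells, values between 100 and 0 indicate rising inhibition; between -100 and 0 indicates cell death.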 The source made the active and inactive calls. Rule for the calls: active = growth percent below 10; inactive = the rest.

The compounds below were run on RPMI-8226 leukemia (assay: NCI-60 one-dose screen, 48 h (100 = growth as untreated, 0 = no growth, -100 = all killed)). Conditions: 10 µM unless noted.

| SMILES | growth |
| --- | --- |
| O=C(Nc1cccnc1Nc1ccc(Cl)cc1)c1cn(Cc2cccc(Oc3ccccc3)c2)nn1 | 40.9% (inactive) |
| C1CCC(N2CN3c4nonc4N4CN(C5CCCCC5)CN5c6nonc6N(C2)C3C45)CC1 (configuration not stated) | 81.3% (inactive) |
| N#Cc1c(-c2ccc(Br)cc2)nc2c(N=Nc3ccc(S(N)(=O)=O)cc3)c(N)nn2c1N | -13.6% (active) |
| COc1cc(/C=C/C(=O)c2cc(OC)c(OC)c(OC)c2)ccc1Oc1nc2c(c(=O)n(C)c(=O)n2C)n1C | 6.12% (active) |
| CC1(/C=C/c2ccc(-c3ccccc3)cc2)CCn2cnc3ncnc(c32)N1O (configuration not stated) | 21.3% (inactive) |
| CCCc1cc(=O)oc2c(C(=O)CC(C)C)c(O)c(CC=C(C)C)c(O)c12 | -12.6% (active) |
| CS(=O)(=O)Nc1cc(-c2ccc3ncnc(Nc4ccc(OCc5ccccn5)c(Cl)c4)c3c2)cnc1Cl | -50.3% (active) |
| CCN1CCN(CCNc2nccc(-c3c(-c4ccc(F)c(O)c4)nc4occn34)n2)S1(=O)=O | -22.7% (active) |
| COc1ccc(C2[C@@H](Cl)C(=O)N2c2cc(OC)c(OC)c(OC)c2)cc1Cl (some centres not stated) | 9.34% (active) |
| CN1CCN(Cc2ccc(NC(=O)c3cncc(C#Cc4cnc(N)cc4C#N)c3)cc2C(F)(F)F)CC1 | 12.7% (inactive) |
| CN(C)c1ccc([C@@H](C(=O)Nc2cccc([N+](=O)[O-])c2)N(C(=O)c2cc3ccccc3[nH]2)c2cccc([N+](=O)[O-])c2)cc1 | 92.6% (inactive) |
| c1cc(OCCN2CCCCC2)ccc1CNc1ccc2nc(CCC3CCCCC3)[nH]c2c1 | -22.5% (active) |
